# Test results: PubChem BioAssay (Tox21)
# Results filed as inconclusive are left out. A call without a number means that no potency is given here. More than one record can exist for a structure, and the calls need not agree. Activity calls are given as the source filed them. Unless noted, calls follow the shape of the dose curve; as a rule, active = well fitted curve in the direction sought with a large enough effect in the repeat runs; inconclusive = weak or mixed curves; inactive = no such curve, though single readings can be large; an effect the other way counts as inactive or inconclusive.
# Assays:
# [1] = molecular target: Retinoic acid receptor RXR-alpha (Homo sapiens) (UniProt P19793); assay: qHTS assay to identify small molecule agonists of the RXR signaling pathway (AID 1159527; calls by dose curve; also: nearly all actives have a fitted effect of over 35% in size); details: HEK293T RXRa-UAS-bla, beta-lactamase ratio, 16 h; series mostly up to 76.8 µM
# Outline: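 Using 9-cis retinoic acid as the reference agonist, chemicals were tested in HEK 293T cells […] for 16 hr; substrate loading lasted 2 hr at room temperature.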
# [2] = qHTS assay to identify small molecule agonists of the RXR signaling pathway - cell viability counter screen (AID 1159529); details: RXR-alpha-bla HEK293T viability, CellTiter-Glo, 16 h; series mostly up to 76.8 µM; also: nearly all actives have a fitted effect of over 50% in size; also: potency is read from the fitted curve at half-maximal effect
# Outline: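 Compounds dissolved in DMSO were pinned onto HEK 293T cells carrying a beta-lactamase reporter under RXR-alpha control and incubated 16 hr. Cytotoxicity was then quantified by CellTiter-Glo luminescence.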
# [3] = qHTS assay to identify small molecule antagonists of the retinoid acid receptor (RAR) signaling pathway - cell viability counter screen (AID 1159551); details: C3RL4 cells viability, ATP luminescence (CellTiter-Glo), 6 h; series mostly up to 92.4 µM; also: nearly all actives have a fitted effect of over 35% in size
# Outline: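 Retinol-stimulated (1 uM final) C3RL4 cells, compound 6 h, 37 C; readout CellTiter-Glo luminescence (ATP) after 30 min RT incubation.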
# [4] = qHTS assay to identify small molecule antagonists of the retinoic acid receptor (RAR) signaling pathway (AID 1159552; also: nearly all actives have a fitted effect of over 50% in size; also: potency is read from the fitted curve at half-maximal effect); details: C3RL4 RARE luciferase reporter, retinol-stimulated, 6 h; series mostly up to 92.4 µM
# Outline: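 Test chemicals and DMSO controls were pin-transferred onto C3RL4 cells a day after seeding; retinol (1 uM final) followed at once. Luminescent reporter output was quantified after 6 hr of co-incubation and 30 min with detection reagent.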
# [5] = qHTS assay to identify small molecule agonists of the retinoic acid receptor (RAR) signaling pathway (AID 1159553); details: C3RL4 RARE luciferase reporter, agonist, 6 h; series mostly up to 73.3 µM
# Outline: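 Reporter readout comes from luciferase under RARE control in C3RL4 cells; compound exposure lasts 6 hr at 37 C in 5% CO2, and luminescence is recorded following a 30 min room-temperature incubation with reagent.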
# Sequence of Retinoic acid receptor RXR-alpha (Homo sapiens) (P19793 whole entry, looked up): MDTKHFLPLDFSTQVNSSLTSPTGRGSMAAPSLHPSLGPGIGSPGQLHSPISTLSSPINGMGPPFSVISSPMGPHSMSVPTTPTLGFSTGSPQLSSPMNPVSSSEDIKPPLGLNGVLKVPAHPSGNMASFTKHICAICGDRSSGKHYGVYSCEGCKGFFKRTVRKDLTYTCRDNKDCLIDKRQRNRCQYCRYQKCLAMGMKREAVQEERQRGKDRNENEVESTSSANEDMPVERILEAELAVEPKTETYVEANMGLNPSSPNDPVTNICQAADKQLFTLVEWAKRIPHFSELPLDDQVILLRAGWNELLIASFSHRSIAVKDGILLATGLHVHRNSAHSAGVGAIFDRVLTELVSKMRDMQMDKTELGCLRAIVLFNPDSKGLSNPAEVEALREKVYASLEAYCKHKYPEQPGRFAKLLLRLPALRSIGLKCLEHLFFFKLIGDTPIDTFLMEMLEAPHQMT
SMILES,Potency [1],Potency [2],Potency [3],Potency [4],Potency [5]
ClCCCCBr,inactive,inactive,inactive,inactive,inactive
O=C(CBr)c1ccccc1,inactive,inactive,inactive,inactive,–
c1ccc(CN2CCNCC2)cc1,inactive,inactive,inactive,inactive,–
C[C@H]1CNCCc2ccc(Cl)cc21,inactive,inactive,inactive,inactive,inactive
O=NN1CCNCC1,inactive,inactive,inactive,inactive,inactive
COP(=O)(OC)O/C(=C/Cl)c1cc(Cl)c(Cl)cc1Cl,inactive,inactive,inactive,57.5 µM (active),–
Cc1ccc2ccccc2c1,inactive,inactive,inactive,–,–
CCC(Br)(CC)C(=O)NC(N)=O,inactive,inactive,inactive,inactive,–
C=CCC1([C@H](C)CCC)C(=O)NC(=O)NC1=O,inactive,inactive,inactive,inactive,–
c1ccoc1,inactive,inactive,inactive,–,–
Clc1cc(Cl)c(Cl)c(Cl)c1,inactive,inactive,inactive,inactive,inactive
ClC=C(Cl)Cl,inactive,inactive,inactive,–,–
CCCCCC[N+](=O)[O-],inactive,inactive,inactive,–,–
N#C/C(N)=C(/N)C#N,inactive,inactive,inactive,inactive,–
ClCC(Br)CBr (stereo not drawn),inactive,inactive,inactive,inactive,inactive
Clc1cccc2ccccc12,inactive,inactive,inactive,–,–
Cc1cc(=O)[nH]o1,inactive,inactive,inactive,–,–
O=[N+]([O-])c1ccccc1CCl,inactive,inactive,inactive,–,–
Brc1ccc(Oc2ccccc2)cc1,inactive,31.7 µM (active) and inactive,inactive,–,–
